TMEM16A inh: mouse TMEM16A channel inhibition, primary screen | normalized B-score (activity score, 25-100; higher = stronger inhibition) at 10 µM | AID 588511 | hit rate 1.2% among 310,000 | Q8BHY3 | HEK293 TMEM16A/YFP iodide influx fluorescence, ionomycin;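 active means ratio plate-corrected score three or more library SD toward inhibition, starting fluorescence score within five deviations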;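 further: score derived from kinetic fluorescence span divided by baseline fluorescence per well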
CRFBP-R2 block: CRF-BP/CRF-R2 complex antagonism; hit rate 0.59% among 350,000; HEK293 CRF-R2/CRF-BP, CRF-induced calcium fluorescence; inhibition, % at 11.8 µM;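 active means inhibition of the ligand-induced calcium signal above about 50% at the single tested concentration, limit read from the data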
TMEM16A act: activators or potentiators of mouse TMEM16A chloride channel. HEK293 TMEM16A/YFP-H148Q/I152L, iodide quench fluorescence; stronger effect = lower value. B-score at 10 µM. hit rate 0.3% among 340,000. AID 623877;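 active means fluorescence-ratio B-score plate-corrected deviation score at least 3 library SD below zero, with starting fluorescence score within 5 deviations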;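 further: channel opened by trigger with iodide after compound preincubation; score built on the fluorescence ratio of max minus min over baseline; more negative score means more quench and so TMEM16A activation or potentiation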
MPTP block: inhibitors of mitochondrial permeability transition pore | isolated mouse mitochondria, Ca2+ swelling absorbance, 30 min | inhibition, % at 10 µM | hit rate 1.4% among 360,000;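 active means inhibition of 50% or more, scaled per plate between neutral and stimulator controls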
NR3A LBD binder: modulates the human NR3A ligand-binding domain; NR3A LBD differential scanning fluorimetry, Tm shift; 0% = protein alone, 100% = glycine-bound protein; Tm shift relative to glycine control, % at 25 µM; hit rate 2.5% among 340,000; AID 1259313;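 active means melting temperature shift of at least 10% of the positive control shift, at one fixed dose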
CRFBP-R2 agonist: agonists of human CRF-binding protein/CRF-R2 receptor complex; HEK293 CRF-R2/CRF-BP, calcium dye fluorescence (FLIPR); percent of saturating CRF peptide response; activation, % at 13.2 µM; hit rate 0.46% among 350,000;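 active means activation of at least 50%, plus an integration ratio under a set limit after plate pattern correction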
A number is an active result; i = inactive; nt = no result shown. Hits are enriched below; roughly 5.1% of the tested compounds scored in any of these assays.

SMILES	TMEM16A inh	CRFBP-R2 block	TMEM16A act	MPTP block	NR3A LBD binder	CRFBP-R2 agonist
CC(Sc1nnc2c(n1)[nH]c1ccccc12)C(=O)N(C)C1CCCCC1 (configuration not stated)	100	i	i	i	i	i
COc1ccc(Cl)cc1NC(=O)COC(=O)C1CCCCC1	nt	i	i	i	i	i
CC(C)C[C@H]1CNC(=O)C(=O)N1CC1CCN(CCc2ccc(-c3ccccc3)cc2)CC1	nt	i	nt	i	i	i
COc1cccc(CNC(=O)CCCn2nc(C)c3c(C)n(-c4ccc(C)cc4)nc3c2=O)c1OC	i	i	i	i	i	i
COc1ccc(-c2csc(NC(=S)NC(=O)c3cccs3)n2)cc1OC	nt	i	i	i	10	i
CCN(CC)c1ccc(C=N/C(C#N)=C(\N)C#N)cc1	i	i	i	i	27	i
COc1ccccc1C(=O)NC(=O)COC(=O)c1ccc(Br)o1	nt	i	i	i	i	i
CCN(C[C@H]1N[C@@](C)(C(=O)OC)[C@H]2C(=O)N(Cc3ccccc3)C(=O)[C@@H]12)C(=O)Nc1ccc(OC)cc1	nt	i	i	i	i	i
Cc1ccc(OCC(=O)N2CCCCC2)c(Br)c1	i	i	i	i	17	i
Brc1ccc(/C=N/Nc2nc3ccccc3o2)cc1	i	i	i	i	28	i
O=C(Nc1ccc(-c2nc3ccccc3[nH]2)cc1)c1c(F)c(F)c(F)c(F)c1F	i	i	i	i	16.2	i
CC(=O)c1ccc(N2CCN(C(=O)c3cc4c(s3)CCCC4)CC2)cc1	i	i	-37.1	i	i	i
CC(=O)c1ccc(N2CCN(C(=O)C3CCCN3S(=O)(=O)c3cccc4nsnc34)CC2)cc1 (configuration not stated)	i	i	i	i	i	i
COc1cccc(CC(=O)N(CCC2=CCCCC2)c2c(N)n(Cc3ccccc3)c(=O)[nH]c2=O)c1	i	i	i	i	i	i
Cc1nc2ccccc2nc1Nc1cccc(Cl)c1	i	i	i	i	i	i
O=C(O)CSc1nc2ccccc2o1	i	i	i	i	i	i
CNc1nc(SCc2ccc(C)cc2)nc2c1CCCC2	100	i	i	i	i	i
CCOC(=O)c1sc(NC(=O)Cc2ccc(F)cc2)nc1C	i	i	i	i	i	i
COc1cccc(-c2ncn(CCc3ccccc3OC)c2C(C)C)c1	nt	nt	nt	i	nt	nt
CCCN(CC(=O)Nc1ccccc1OC)C(=O)c1cc(-c2cccs2)nn1-c1ccccc1	i	i	i	i	i	i
Cc1ccc(Sc2c(C=O)c3ccccc3n2C)cc1	i	58	i	i	i	i
Cc1ccc(S(=O)(=O)c2c(N)n(CCN3CCOCC3)c3nc4ccccc4nc23)cc1C	i	i	-20	i	i	i
COc1c(O)ccc(/C=C(\C#N)c2nc3ccccc3[nH]2)c1[N+](=O)[O-]	i	i	i	i	23	i
COc1ccc(CN2CCC(n3nccc3NC(=O)C3CC3)CC2)cc1O	i	i	i	i	14	i
O=C(N/N=C/c1ccc(Cl)cc1Cl)c1ccc2nc[nH]c2c1	i	i	i	i	i	i
SMILES	TMEM16A inh	CRFBP-R2 block	TMEM16A act	MPTP block	NR3A LBD binder	CRFBP-R2 agonist
CCCCn1c(=N)c(S(=O)(=O)c2ccc(Br)cc2)cc2c(=O)n3cccc(C)c3nc21	i	i	i	i	i	59
O=C(Nc1ccc(-c2cn3ccccc3n2)cc1)c1ccc(Cl)cc1	i	i	i	i	14	i
O=C(CCl)Nc1cc(SCC(O)CO)cc([N+](=O)[O-])c1 (configuration not stated)	nt	i	i	i	i	i
O=C(Nc1ccc(Br)c2ccccc12)c1ccc2ccccc2c1O	100	i	i	i	19.5	i
COC(=O)C1=C(C)N(Cc2ccccc2)C(=O)N[C@H]1CCc1ccccc1	i	81.8	i	i	i	i
Cc1ccc(S(=O)(=O)NCC(=O)OCC(=O)N2N=C(c3ccc(Cl)cc3)CC2c2ccco2)cc1C (configuration not stated)	i	i	i	i	31	i
C/C(=N\Nc1ccc(Cl)c(C(=O)O)c1)c1ccc(N2CCOCC2)cc1	25	i	i	i	i	i

Screens: PubChem BioAssay, several laboratories
